Results reported in the supplement of paper PMC10981050.
Values joined by “and” are separate entries in the source; they are usually repeats but may differ in a detail not shown here. Equal values may be shown once. Where a name gives a salt, the structure may show the parent alone.

Assays:
Experiment in all cases: cell viability relative to vehicle control; higher = less cytotoxic
Details in all cases: 10 µM
K562 = test system: K562
How it was run: (§1)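 CRISPR-edited SRSF2 P95 mutant and isogenic wild-type clones of four leukaemia lines were screened against Selleck bioactive, kinase and epigenetic probe libraries, with identity-inconsistent compounds removed. Compounds were acoustically dispensed into 384-well plates at a single 10 µM dose, with 2000 cells in 50 µL medium per well. After 48 h, supernatant was removed and CellTiter-Glo luminescence was read. Viability was expressed as percent of the on-plate DMSO vehicle control, analysed in Genedata Screener.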

MARIMO = test system: MARIMO
How it was run: as §1

MOLM14 = test system: MOLM14
How it was run: as §1

OCI-AML2 = test system: OCI-AML2
How it was run: as §1

| Structure (SMILES) | cell viability (K562; SRSF2 genotype: SRSF2 P95H/wt) | cell viability (K562; SRSF2 genotype: SRSF2 wt/wt) | cell viability (MARIMO; SRSF2 genotype: SRSF2 P95H/wt) | cell viability (MARIMO; SRSF2 genotype: SRSF2 wt/wt) | cell viability (MOLM14; SRSF2 genotype: SRSF2 P95H/wt) | cell viability (MOLM14; SRSF2 genotype: SRSF2 wt/wt) | cell viability (OCI-AML2; SRSF2 genotype: P95H/wt) | cell viability (OCI-AML2; SRSF2 genotype: wt/wt) |
| --- | --- | --- | --- | --- | --- | --- | --- | --- |
| CCOC(=O)CCC(=O)O[C@H]1[C@H](O[C@@H]2[C@@H](C)[C@H](O[C@H]3C[C@@](C)(OC)[C@@H](O)[C@H](C)O3)[C@@H](C)C(=O)O[C@H](CC)[C@@](C)(O)[C@H](O)[C@@H](C)C(=O)[C@H](C)C[C@@]2(C)O)O[C@H](C)C[C@@H]1N(C)C [Erythromycin Ethylsuccinate] | 95.1% and 103% | 108% | 102% | 101% | 106% | 102% | 117% | 98.3% |
| Cn1c(=O)c(F)c(Nc2ccc(I)cc2F)c2c(=O)n(C[C@@H](O)CO)cnc21 | 66.4% and 83.6% | 77% | 43.7% | 36.3% | 45.7% | 29.8% | 47.5% | 46.9% |
| CCOC(=O)C=P(c1ccccc1)(c1ccccc1)c1ccccc1 [Ethyl (triphenylphosphoranylidene) acetate] | 96.8% and 92.7% | 98.4% | 90% | 99.2% | 84.5% | 93% | 90.2% | 84.8% |
| Cc1ccc(S(=O)(=O)C=CC#N)cc1 | 1.6% and 0.48% | 0.6% | 0.37% | 0.39% | 0.28% | 0.27% | 0.28% | 0.35% |
| CCCOc1ccc2c(c1)CC[C@@H]1[C@@H]2CC[C@]2(C)[C@@H](OC)CC[C@@H]12 [Promestriene] | 86.2% and 89.4% | 94.1% | 76.6% | 89.8% | 83.1% | 97.2% | 59.6% | 66.2% |
| CN(C)Cc1cccc(N=C(c2ccccc2)c2c(O)[nH]c3cc(C(=O)N(C)C)ccc23)c1 | 88.8% and 90.6% | 79.6% | 60.9% | 63.4% | 38.4% | 31.6% | 38.5% | 36.2% |
| COc1cc(OC)c2c(=O)[nH]c(-c3cc(C)c(OCCO)c(C)c3)nc2c1 | 81.8% and 87.1% | 87.5% | 80.1% | 71.1% | 77.8% | 81.3% | 79% | 86% |
| CCCC1CC(C(=O)NC(C(C)Cl)C2OC(SC)C(O)C(O)C2O)N(C)C1 (centres undefined) [Clindamycin alcoholate] | 104% and 98% | 102% | 98.5% | 107% | 103% | 108% | 107% | 98.6% |
| CC(C)C[C@H](NC(=O)CNC(=O)c1cc(Cl)ccc1Cl)B(O)O [Ixazomib (MLN2238)] | 2.07% | 3.87% | 0.76% | 3.15% | 0.41% | 0.47% | 0.44% | 1.8% |
| COc1ccc(-c2nc3cc(C4=NNC(=O)CC4C)ccc3[nH]2)cc1 (centres undefined) [Pimobendan (Vetmedin)] | 59.4% and 65.2% | 68.4% | 65.5% | 57.5% | 68% | 83.6% | 89.3% | 84.4% |
| COC(=O)C1=CO[C@@H](O[C@@H]2O[C@H](CO)[C@@H](O)[C@H](O)[C@H]2O)[C@H]2[C@@H]1C(=O)C[C@@H]2C [Verbenalin] | 104% and 98.5% | 104% | 99.9% | 100% | 110% | 103% | 98.4% | 100% |
| CCCc1nn(C)c2c(=O)[nH]c(-c3cc(S(=O)(=O)N4CCN(C)CC4)ccc3OCC)nc12 [Sildenafil citrate] | 100% and 106% | 103% | 106% | 108% | 108% | 111% | 118% | 109% |
| O=S(=O)(NCCSSCCNS(=O)(=O)c1cc(Cl)ccc1Cl)c1cc(Cl)ccc1Cl | 80.6% and 84.4% | 69.5% | 61% | 72.4% | 53.8% | 48.8% | 51.9% | 52.5% |
| CN1CCC(c2c(O)cc(O)c3c(=O)cc(-c4ccccc4Cl)oc23)C(O)C1 (centres undefined) [Flavopiridol (Alvocidib) HCl] | 5.96% and 15.8% | 7.9% | 11.1% | 4.66% | 3.87% | 0.54% | 5.83% | 16.3% |
| NC(=O)[C@@H]1CC[C@@H]2CN1C(=O)N2OS(=O)(=O)O [Avibactam sodium] | 102% and 116% | 112% | 110% | 106% | 108% | 111% | 102% | 101% |
| O[C@H]1[C@H]2c3cc4c(cc3CN3CCC(=C[C@@H]1O)[C@H]23)OCO4 [Lycorine hydrochloride] | 18.7% and 26.8% | 28.4% | 22.9% | 21% | 20.3% | 7.64% | 0.76% | 2.07% |
| Oc1ccc2ccccc2c1N=Nc1ccc(N=Nc2ccccc2)cc1 [Solvent Red 23] | 83.7% and 81.2% | 82% | 82.6% | 90.8% | 76% | 85.3% | 75.3% | 78.7% |
| CC#CC(=O)N1CC[C@@H](n2c(=O)n(-c3ccc(Oc4ccccc4)cc3)c3c(N)ncnc32)C1 [ONO-4059 (GS-4059) hydrochloride] | 91% and 102% | 95.7% | 97.2% | 107% | 91.4% | 95.8% | 91% | 88.9% |
| Cc1ccc(S(=O)(=O)n2c(N)nc3ccccc32)cc1 | 95.4% and 101% | 97.9% | 102% | 104% | 102% | 104% | 98.3% | 97.2% |

| Structure (SMILES) | cell viability (K562; SRSF2 genotype: SRSF2 P95H/wt) | cell viability (K562; SRSF2 genotype: SRSF2 wt/wt) | cell viability (MARIMO; SRSF2 genotype: SRSF2 P95H/wt) | cell viability (MARIMO; SRSF2 genotype: SRSF2 wt/wt) | cell viability (MOLM14; SRSF2 genotype: SRSF2 P95H/wt) | cell viability (MOLM14; SRSF2 genotype: SRSF2 wt/wt) | cell viability (OCI-AML2; SRSF2 genotype: P95H/wt) | cell viability (OCI-AML2; SRSF2 genotype: wt/wt) |
| --- | --- | --- | --- | --- | --- | --- | --- | --- |
| C[C@@H]1C(=O)O[C@H]2C[C@@]34[C@H]5C[C@@H](C(C)(C)C)[C@]36[C@@H](OC(=O)[C@@H]6O)O[C@@]4(C(=O)O5)[C@]21O [Ginkgolide A] | 105% and 100% | 97.8% | 101% | 106% | 105% | 103% | 106% | 95.5% |
| O=C(c1ccccc1)c1ccc2n1CCC2C(=O)O (centres undefined) [Ketorolac] | 102% and 98.1% | 99.6% | 100% | 102% | 98.2% | 102% | 103% | 108% |
| COc1ccc(/C=C/C(=O)Nc2ccccc2C(=O)O)cc1OC | 98.1% and 98% | 98.1% | 108% | 102% | 98.9% | 100% | 113% | 102% |
| Cc1ncc([N+](=O)[O-])n1CC(O)CCl (centres undefined) [Ornidazole] | 96.6% and 100% | 94.7% | 102% | 104% | 91.9% | 105% | 103% | 106% |
| C=C[C@H]1CN2CC[C@H]1C[C@H]2[C@H](O)c1ccnc2ccc(OC)cc12 [Quinine hydrochloride dihydrate] | 90.8% and 92.7% | 88% | 87.7% | 86.5% | 79.7% | 93.2% | 88.9% | 84.9% |
| CC1(C)CCC2(C(=O)O)CCC3=C(C(CCl)CC4C3(C)CCC3C4(C)CC(O)C(O)C3(C)C(=O)O)C2C1 (centres undefined) [Senegenin] | 107% and 97.9% | 104% | 96.8% | 108% | 100% | 106% | 105% | 113% |
| C[C@]12C[C@@H](O)[C@@H]3C[C@@]1(O[C@@H]1O[C@H](CO)[C@@H](O)[C@H](O)[C@H]1O)[C@@]3(COC(=O)c1ccccc1)C(=O)O2 [Albiflorin] | 103% and 108% | 107% | 96.9% | 94.5% | 104% | 98.4% | 98.3% | 92.9% |
| Nc1ncnc2c1ncn2[C@@H]1O[C@H](CO)[C@@H](O)[C@@H]1O [Vidarabine monohydrate] | 105% and 101% | 110% | 86% | 98.5% | 97.6% | 103% | 110% | 119% |
| CC(C)C[C@H](NP(=O)(O)O[C@@H]1O[C@@H](C)[C@H](O)[C@@H](O)[C@H]1O)C(=O)N[C@@H](Cc1c[nH]c2ccccc12)C(=O)O [Phosphoramidon Disodium Salt] | 104% and 101% | 92.3% | 101% | 106% | 95.5% | 104% | 98.6% | 96.9% |
| COc1cc2c(cc1OC)[C@@H]1Cc3ccc(OC)c(OC)c3CN1CC2 [Rotundine] | 87.8% and 98.4% | 101% | 98.2% | 91.1% | 94% | 95.2% | 95.1% | 90.4% |
| Nc1ccc(S(=O)(=O)Nc2ncccn2)cc1 [Sodium sulfadiazine] | 98.3% and 99.1% | 102% | 106% | 97.4% | 98.1% | 102% | 109% | 96.8% |
| CC(C)(C#N)c1ccc(N2C(=O)OCc3cnc4ccc(-c5cnc6ccccc6c5)cc4c32)cc1 | 78.7% and 82.1% | 85.8% | 83% | 92.5% | 66% | 80.2% | 74.5% | 75.7% |
| CCCOC(C(=O)OC1CCN(C)CC1)(c1ccccc1)c1ccccc1 [Propiverine hydrochloride] | 80.6% and 87.8% | 88.2% | 68.5% | 79.1% | 75.2% | 85.2% | 72.1% | 64.2% |
| O=c1[nH]cnc2ccccc12 [4-Hydroxyquinazoline] | 99.8% and 93.6% | 96.8% | 93.8% | 92.2% | 106% | 95.5% | 99.6% | 92.6% |
| CCc1cncnc1N1CCN(Cc2nc3ccc(C(F)(F)F)cc3[nH]2)CC1 | 72.3% and 72.8% | 73.1% | 66.4% | 47.9% | 57.4% | 66.5% | 32.3% | 43.3% |
| Cc1c(Cn2c(C)nc3c(C(=O)O)cc(N4CCOCC4)cc32)cccc1C(F)(F)F | 104% and 97.4% | 108% | 105% | 105% | 83.2% | 89.7% | 92.7% | 95.2% |
| O=C(Nc1cccc2c(=O)cc(-c3nnn[nH]3)oc12)c1ccc(OCCCCc2ccccc2)cc1 [Pranlukast] | 103% | 104% | 106% | 114% | 101% | 104% | 105% | 113% |
| C=C(C)[C@@H]1CC[C@]2(C)CC[C@]3(C)[C@H](CC[C@@H]4[C@@]5(C)CC[C@H](O)C(C)(C)[C@@H]5CC[C@]43C)[C@@H]12 [Lupeol] | 106% | 113% | 109% | 108% | 105% | 109% | 108% | 108% |
| CCOC(=O)C1=C(C)NC(C)=C(C(=O)OCC)C1 [Diludine] | 99.6% and 92.2% | 104% | 94.3% | 99.7% | 104% | 99.3% | 99.3% | 93.9% |
